# According to PubChem BioAssay (EPA / NIEHS):
# Results filed as inconclusive are left out. Activity calls are given as the source filed them. The calls were made as follows, unless noted: active = hit-call score of the fitted dose curve at least 0.9, where 1 is the maximum; inconclusive = response in the unintended direction; inactive = score below 0.9.
# Experiments:
# [1] = target: Peroxisome proliferator-activated receptor gamma (Homo sapiens) (UniProt P37231); experiment: NVS_NR_hPPARg: NovaScreen (NVS) Nuclear Receptor Binding Assay for human Peroxisome Proliferator-activated Receptor gamma (PPARg) (AID 2283370)
# Peroxisome proliferator-activated receptor gamma (Homo sapiens), sequence (P37231 whole entry, looked up, the tested form may be a part): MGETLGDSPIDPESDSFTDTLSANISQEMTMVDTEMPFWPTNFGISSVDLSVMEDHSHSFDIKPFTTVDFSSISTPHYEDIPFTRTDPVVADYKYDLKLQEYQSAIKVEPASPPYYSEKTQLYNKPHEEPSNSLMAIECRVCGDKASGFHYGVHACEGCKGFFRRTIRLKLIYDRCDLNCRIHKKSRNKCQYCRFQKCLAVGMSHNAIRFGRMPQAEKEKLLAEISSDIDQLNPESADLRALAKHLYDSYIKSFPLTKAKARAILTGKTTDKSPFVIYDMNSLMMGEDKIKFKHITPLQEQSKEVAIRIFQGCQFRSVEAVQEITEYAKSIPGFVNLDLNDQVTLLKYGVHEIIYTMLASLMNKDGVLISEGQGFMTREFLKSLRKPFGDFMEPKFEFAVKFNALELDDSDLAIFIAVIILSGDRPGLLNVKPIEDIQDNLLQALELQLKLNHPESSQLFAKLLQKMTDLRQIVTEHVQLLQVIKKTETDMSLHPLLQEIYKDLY
# Method in brief: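 Cell-free binding to extracted PPARg protein, read by fluorescence polarization 2 h after dosing; loss of signal relative to DMSO baseline marks displacement. Primary screen in duplicate at 25 uM, actives retested in concentration series.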
# [2] = target: mouse Estrogen Receptor alpha (Era), Esr1 (gene 13982) (UniProt P19785); experiment: NVS_NR_mERa: NovaScreen (NVS) Nuclear Receptor Binding Assay for mouse Estrogen Receptor alpha (Era) (AID 2283378);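 also: hit means loss of bound radioligand signal relative to DMSO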
# Method in brief: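 Cell-free radioligand binding with extracted mouse Era protein; competitive displacement of radiolabelled ligand, read by filter-based scintillation counting 18 hours after dosing. Loss of signal versus DMSO baseline taken as binding; single screening concentration 25 uM, actives followed in concentration series.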
# [3] = target: Estrogen receptor beta (Homo sapiens) (UniProt Q92731); experiment: OT_ER_ERbERb_1440: Odyssey Thera (OT) 24-hour HEK293T Protein-Complementation Assay for Estrogen Receptor-beta/-beta Homodimer (AID 2283380);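 also: fluorescence gain from ER beta LBD homodimer complementation read by laser scanning cytometry; scored as signal increase over DMSO baseline for both agonists and antagonists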
# Estrogen receptor beta (Homo sapiens), sequence (Q92731 whole entry, looked up, the tested form may be a part): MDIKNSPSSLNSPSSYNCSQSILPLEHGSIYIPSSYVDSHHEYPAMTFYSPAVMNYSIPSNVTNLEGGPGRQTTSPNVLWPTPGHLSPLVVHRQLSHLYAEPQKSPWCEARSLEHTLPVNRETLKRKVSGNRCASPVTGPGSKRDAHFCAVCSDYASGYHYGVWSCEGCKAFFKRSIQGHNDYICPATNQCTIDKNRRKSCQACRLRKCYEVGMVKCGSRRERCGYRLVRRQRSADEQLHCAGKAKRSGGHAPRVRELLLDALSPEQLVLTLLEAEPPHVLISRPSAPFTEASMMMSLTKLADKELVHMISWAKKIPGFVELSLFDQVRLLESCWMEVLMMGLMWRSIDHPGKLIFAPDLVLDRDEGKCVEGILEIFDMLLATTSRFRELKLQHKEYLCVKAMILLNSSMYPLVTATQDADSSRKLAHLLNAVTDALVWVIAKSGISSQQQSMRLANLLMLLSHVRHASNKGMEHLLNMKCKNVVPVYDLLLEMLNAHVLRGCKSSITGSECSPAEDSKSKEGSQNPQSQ
# Method in brief: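 Fluorescence increase, nuclear for agonists or whole-cell for antagonists, relative to DMSO vehicle, quantified by laser scanning cytometer after fixation and Draq5 staining. Readout from 24 h treatment of HEK293T cells carrying complementation-paired ER beta LBD (aa 310-547).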
# [4] = target: Estrogen receptor (Homo sapiens) (UniProt P03372); experiment: OT_ERa_GFPERaERE_0480: Odyssey Thera (OT) 8-hour HeLa Transcription Induction Assay for Estrogen Receptor (AID 2283381; active = hit-call score of the fitted dose curve at least 0.9, where 1 is the maximum; inactive = score below 0.9)
# Estrogen receptor (Homo sapiens), sequence (P03372 whole entry, looked up): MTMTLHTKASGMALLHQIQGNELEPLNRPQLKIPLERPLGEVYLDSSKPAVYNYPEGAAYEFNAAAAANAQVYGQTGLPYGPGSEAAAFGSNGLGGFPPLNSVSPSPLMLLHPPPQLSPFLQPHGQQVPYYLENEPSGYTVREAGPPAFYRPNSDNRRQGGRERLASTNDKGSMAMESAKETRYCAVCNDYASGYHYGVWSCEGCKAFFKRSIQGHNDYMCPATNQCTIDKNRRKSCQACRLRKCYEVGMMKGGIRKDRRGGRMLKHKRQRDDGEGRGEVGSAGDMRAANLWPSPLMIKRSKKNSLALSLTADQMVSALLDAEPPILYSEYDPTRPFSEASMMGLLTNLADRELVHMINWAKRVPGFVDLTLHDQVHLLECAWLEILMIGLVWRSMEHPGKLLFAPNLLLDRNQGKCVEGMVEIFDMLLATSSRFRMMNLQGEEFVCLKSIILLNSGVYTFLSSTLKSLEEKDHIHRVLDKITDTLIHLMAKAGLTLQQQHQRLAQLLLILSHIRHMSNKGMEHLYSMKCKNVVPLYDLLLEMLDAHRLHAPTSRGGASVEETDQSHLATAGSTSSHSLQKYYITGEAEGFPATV
# Method in brief: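 Fluorescence microscopy with high-content image analysis measures ERE-driven GFP induction in HeLa cells at 8 h post-dose. Increases fitted against DMSO baseline.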
# [5] = target: Estrogen receptor (Homo sapiens) (UniProt P03372); experiment: OT_ERa_GFPERaERE_0120: Odyssey Thera (OT) 2-hour HeLa Transcription Induction Assay for Estrogen Receptor (AID 2283382)
# Method in brief: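 Fluorescence-microscopy images of the GFP-ERα/ERE reporter, scored by high-content image algorithms, give the readout. HeLa exposure lasted 2 h, and only signal increase over DMSO was fitted.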
# [6] = target: Retinoic acid receptor RXR-alpha (Homo sapiens) (UniProt P19793); experiment: OT_NURR1_NURR1RXRa_0480: Odyssey Thera (OT) 8-hour HEK293T Protein Complementation Assay for Nurr1/retinoid X receptor (RXR) (AID 2283385)
# Retinoic acid receptor RXR-alpha (Homo sapiens), sequence (P19793 whole entry, looked up, the tested form may be a part): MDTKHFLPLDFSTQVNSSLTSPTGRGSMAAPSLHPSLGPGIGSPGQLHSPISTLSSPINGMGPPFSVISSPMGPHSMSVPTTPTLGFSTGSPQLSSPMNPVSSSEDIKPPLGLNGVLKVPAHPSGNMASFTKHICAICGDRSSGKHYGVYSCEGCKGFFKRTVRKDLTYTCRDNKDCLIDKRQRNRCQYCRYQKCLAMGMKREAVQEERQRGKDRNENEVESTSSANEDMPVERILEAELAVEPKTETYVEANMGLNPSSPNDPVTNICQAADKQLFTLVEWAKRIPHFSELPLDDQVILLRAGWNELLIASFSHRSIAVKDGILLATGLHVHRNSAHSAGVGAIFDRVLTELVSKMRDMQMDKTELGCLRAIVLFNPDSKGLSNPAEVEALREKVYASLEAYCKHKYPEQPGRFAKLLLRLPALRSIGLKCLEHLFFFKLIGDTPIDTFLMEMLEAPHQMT
# Method in brief: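 Interaction of Nurr1 with RXRα read as reconstituted reporter fluorescence in a HEK293T fragment-complementation system, 8 h post-treatment; increase over DMSO baseline analysed.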
# [7] = target: Retinoic acid receptor RXR-alpha (Homo sapiens) (UniProt P19793); experiment: OT_NURR1_NURR1RXRa_1440: Odyssey Thera (OT) 24-hour HEK293T Protein Complementation Assay for Nurr1/retinoid X receptor (RXR) (AID 2283386)
# Method in brief: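 Gain in fluorescence, fitted relative to DMSO, reflects Nurr1–RXRα association in HEK293T cells after 24 h dosing. Bait and prey are each linked to a reporter-protein fragment that reassembles on interaction.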
# [8] = target: Peroxisome proliferator-activated receptor gamma (Homo sapiens) (UniProt P37231); experiment: OT_PPARg_PPARgSRC1_0480: Odyssey Thera (OT) 8-hour Protein-Complementation Assay for Peroxisome Proliferator-activated Receptor Gamma / SRC-1 Co-activator (AID 2283387);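 also: nuclear to cytoplasmic split Venus YFP fluorescence ratio reporting PPARg SRC-1 interaction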
# Method in brief: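 Protein-fragment complementation in HEK293T: Venus YFP halves (residues 1-158, 159-239, mutated to IFP1/IFP2) fused to PPARg/SRC-1. 8 h exposure; N/C ratio at 488 nm; DMSO negative control.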
# [9] = system: guinea pig Dopamine Transporter (DAT), gene 100714898; experiment: NVS_TR_gDAT: NovaScreen (NVS) Transporter Assay for guinea pig Dopamine Transporter (DAT) (AID 2283369);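 also: active compounds lower bound radioligand signal relative to DMSO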
# Method in brief: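 Guinea pig striatal membranes; radioligand displacement measured by filter-based scintillation counting 2 h after dosing. Initial duplicate screen at 25 uM, then concentration-response up to 50 uM for hits; loss of signal versus DMSO baseline.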
# [10] = target: human Norepinephrine Transporter (NET), SLC6A2 (gene 6530) (UniProt P23975); experiment: NVS_TR_hNET: NovaScreen (NVS) Transporter Assay for human Norepinephrine Transporter (NET) (AID 2283377);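 also: cell-free membrane protein extracted from CHO cells expressing human NET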;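 as to AC50: displacement of radioligand from human NET seen as loss of scintillation signal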
# human Norepinephrine Transporter (NET), SLC6A2 (gene 6530), sequence (P23975 whole entry, looked up): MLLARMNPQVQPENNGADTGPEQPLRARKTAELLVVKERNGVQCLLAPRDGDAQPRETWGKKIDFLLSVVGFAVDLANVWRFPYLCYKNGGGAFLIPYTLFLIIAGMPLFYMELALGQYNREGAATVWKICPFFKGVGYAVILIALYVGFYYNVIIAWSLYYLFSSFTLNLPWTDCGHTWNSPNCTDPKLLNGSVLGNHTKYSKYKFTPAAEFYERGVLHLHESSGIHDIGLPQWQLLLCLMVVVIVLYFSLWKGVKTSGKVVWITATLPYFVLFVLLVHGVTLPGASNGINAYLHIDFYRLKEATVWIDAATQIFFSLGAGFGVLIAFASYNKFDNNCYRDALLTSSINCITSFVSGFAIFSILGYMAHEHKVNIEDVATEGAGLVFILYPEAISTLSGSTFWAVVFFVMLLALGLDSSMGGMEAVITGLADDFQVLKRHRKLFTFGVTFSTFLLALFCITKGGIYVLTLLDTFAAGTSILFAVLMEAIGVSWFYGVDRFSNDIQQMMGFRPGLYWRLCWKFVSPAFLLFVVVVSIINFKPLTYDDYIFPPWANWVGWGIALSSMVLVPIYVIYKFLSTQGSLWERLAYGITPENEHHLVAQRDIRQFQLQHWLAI
# Method in brief: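 Single-concentration duplicate screen at 25 uM, then concentration-response for actives; displacement of specific radioligand from human NET in CHO membrane extracts, filter-based scintillation detection at 1 h relative to DMSO.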
# [11] = target: rat Androgen Receptor (AR), Ar (gene 24208) (UniProt P15207); experiment: NVS_NR_rAR: NovaScreen (NVS) Nuclear Receptor Binding Assay for rat Androgen Receptor (AR) (AID 2283366)
# Method in brief: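 Actives from a duplicate single-concentration (25 uM) primary run went on to concentration series. Displacement of radioligand was counted by filtration and scintillation, 18 h post-dose, using prostate extracts from testosterone-pretreated rats, with DMSO as baseline.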
# [12] = target: human Dopamine Transporter (DAT), SLC6A3 (gene 6531) (UniProt Q01959); experiment: NVS_TR_hDAT: NovaScreen (NVS) Transporter Assay for human Dopamine Transporter (DAT) (AID 2283374);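 also: activity means loss of bound radioligand signal relative to DMSO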
# human Dopamine Transporter (DAT), SLC6A3 (gene 6531), sequence (Q01959 whole entry, looked up): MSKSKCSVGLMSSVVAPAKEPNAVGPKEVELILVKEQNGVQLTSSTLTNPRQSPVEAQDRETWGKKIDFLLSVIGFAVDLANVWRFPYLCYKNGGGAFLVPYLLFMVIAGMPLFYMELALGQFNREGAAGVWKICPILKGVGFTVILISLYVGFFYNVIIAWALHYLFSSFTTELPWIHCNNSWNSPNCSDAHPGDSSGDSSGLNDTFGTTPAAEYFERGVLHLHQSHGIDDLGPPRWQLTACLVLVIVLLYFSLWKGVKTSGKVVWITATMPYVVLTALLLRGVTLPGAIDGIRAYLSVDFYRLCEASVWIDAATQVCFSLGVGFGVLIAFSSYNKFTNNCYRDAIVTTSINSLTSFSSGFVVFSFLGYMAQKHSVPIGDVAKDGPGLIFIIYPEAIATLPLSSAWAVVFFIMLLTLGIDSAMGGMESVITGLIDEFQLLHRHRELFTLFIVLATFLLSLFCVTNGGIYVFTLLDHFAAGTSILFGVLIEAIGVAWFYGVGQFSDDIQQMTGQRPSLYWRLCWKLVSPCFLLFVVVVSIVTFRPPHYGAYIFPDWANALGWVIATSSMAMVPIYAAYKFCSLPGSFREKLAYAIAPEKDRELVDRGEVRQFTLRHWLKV
# Method in brief: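 Duplicate single-point screening at 25 uM preceded concentration-series follow-up of actives. Binding was measured by competitive displacement of a radioligand from DAT protein, filter-counted by scintillation 1 h after dosing. Decrease relative to DMSO taken as activity.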
# [13] = target: guinea pig Sigma Receptor, Non-selective Binding, SIGMAR1 (gene 100135589) (UniProt Q60492); experiment: NVS_OR_gSIGMA_NonSelective: NovaScreen (NVS) Nuclear Receptor Binding Assay for guinea pig Sigma Receptor, Non-selective Binding (AID 2283367)
# guinea pig Sigma Receptor, Non-selective Binding, SIGMAR1 (gene 100135589), sequence (Q60492 whole entry, looked up): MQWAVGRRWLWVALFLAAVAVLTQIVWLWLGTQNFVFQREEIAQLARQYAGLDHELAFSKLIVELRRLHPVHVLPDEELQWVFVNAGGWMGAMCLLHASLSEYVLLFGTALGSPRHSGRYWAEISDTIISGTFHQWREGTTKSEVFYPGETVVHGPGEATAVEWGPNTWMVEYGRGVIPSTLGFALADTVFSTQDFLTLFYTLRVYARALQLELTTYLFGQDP
# Method in brief: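 Guinea pig brain membrane sigma sites were labelled with a radioligand, and bound radioactivity was counted after filtration 1 h post-dose. Compounds were screened at 25 uM in duplicate, then retested as concentration series when active.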
# [14] = target: rat Serotonin Transporter (SERT), Slc6a4 (gene 25553) (UniProt P31652); experiment: NVS_TR_rSERT: NovaScreen (NVS) Transporter Assay for rat Serotonin Transporter (SERT) (AID 2283375)
# Method in brief: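 Rat forebrain membranes were incubated with test chemical for 1 hour; radioligand binding to SERT was measured by filter-based scintillation counting. Primary screen ran in duplicate at 25 uM, with actives followed up in concentration series; DMSO served as negative control.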
# [15] = target: Nuclear receptor subfamily 1 group I member 2 (Homo sapiens) (UniProt O75469); experiment: NVS_NR_hPXR: NovaScreen (NVS) Nuclear Receptor Binding Assay for human Pregnane X Receptor (PXR) (AID 2283365);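 also: a drop in FRET signal versus DMSO baseline means the compound binds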
# Nuclear receptor subfamily 1 group I member 2 (Homo sapiens), sequence (O75469 whole entry, looked up): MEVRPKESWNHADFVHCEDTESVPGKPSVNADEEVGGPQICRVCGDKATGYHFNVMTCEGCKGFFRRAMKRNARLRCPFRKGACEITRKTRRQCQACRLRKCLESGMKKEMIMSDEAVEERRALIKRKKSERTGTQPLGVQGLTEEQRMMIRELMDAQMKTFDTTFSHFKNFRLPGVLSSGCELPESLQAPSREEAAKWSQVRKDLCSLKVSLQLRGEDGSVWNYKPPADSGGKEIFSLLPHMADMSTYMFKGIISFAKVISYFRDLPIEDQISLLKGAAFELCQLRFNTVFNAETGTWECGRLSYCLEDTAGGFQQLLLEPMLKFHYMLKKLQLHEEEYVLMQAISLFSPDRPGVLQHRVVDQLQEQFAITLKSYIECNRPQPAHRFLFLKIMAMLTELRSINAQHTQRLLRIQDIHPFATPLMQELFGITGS
# Method in brief: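 Cell-free binding assay with extracted human PXR protein, read by TR-FRET 2 h after dosing; loss of signal relative to DMSO baseline indicates binding. Primary screen at 25 uM in duplicate, actives retested in concentration series.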
# [16] = target: Agonist Androgen Response Element (ARE), AR (gene 367) (UniProt P10275); experiment: OT_AR_ARELUC_AG_1440: Odyssey Thera (OT) 24-hour CHO-K1 Luciferase Assay for Agonist Androgen Response Element (ARE) (AID 2283379)
# Method in brief: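 Readout: luciferase bioluminescence from CHO-K1 ARE-luc cells, measured 24 h post-dosing; agonism = increased mean luminescence vs DMSO controls, fitted in positive direction.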
# [17] = target: Bile acid receptor (Homo sapiens) (UniProt Q96RI1); experiment: OT_FXR_FXRSRC1_0480: Odyssey Thera (OT) 8-hour HEK293T Protein-Complementation Assay for Farnesoid X receptor/SRC-1 Co-activator (AID 2283383)
# Bile acid receptor (Homo sapiens), sequence (Q96RI1 whole entry, looked up, the tested form may be a part): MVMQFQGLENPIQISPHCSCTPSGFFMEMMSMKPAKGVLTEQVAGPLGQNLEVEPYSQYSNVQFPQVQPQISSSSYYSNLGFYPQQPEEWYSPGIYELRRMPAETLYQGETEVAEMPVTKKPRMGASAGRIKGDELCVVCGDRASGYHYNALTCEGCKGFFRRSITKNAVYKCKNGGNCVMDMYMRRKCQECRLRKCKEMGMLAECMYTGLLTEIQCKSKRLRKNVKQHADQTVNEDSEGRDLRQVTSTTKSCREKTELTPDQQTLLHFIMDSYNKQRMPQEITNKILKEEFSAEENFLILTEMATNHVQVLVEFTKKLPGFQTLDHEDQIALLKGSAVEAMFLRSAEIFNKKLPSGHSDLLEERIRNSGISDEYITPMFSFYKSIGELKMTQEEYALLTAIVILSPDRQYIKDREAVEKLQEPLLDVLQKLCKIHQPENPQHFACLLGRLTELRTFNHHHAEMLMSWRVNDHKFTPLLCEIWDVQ
# Method in brief: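 Binding of FXR to coactivator SRC-1 was read as fluorescence from a reconstituted split reporter in HEK293T cells, 8 h after chemical addition. Only increases in signal versus DMSO were fit.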
# [18] = target: Bile acid receptor (Homo sapiens) (UniProt Q96RI1); experiment: OT_FXR_FXRSRC1_1440: Odyssey Thera (OT) 24-hour HEK293T Protein-Complementation Assay for Farnesoid X receptor/SRC-1 Co-activator (AID 2283384)
# Method in brief: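 Protein-fragment complementation: FXR and SRC-1 fused to reporter fragments that reassemble on interaction, read by fluorescence intensity. Human HEK293T cells measured 24 h post-dose; positive-direction fit versus DMSO.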
structure (smiles),measurement,setting,value
CCCCCCCCCCCC(=O)OCC(O)CO (stereo not drawn),outcome,[1],inactive
same,AC50,[2],6.68 µM (active)
same,outcome,[3],inactive
same,outcome,[4],inactive
same,outcome,[5],inactive
same,outcome,[6],inactive
same,outcome,[7],inactive
same,outcome,[8],inactive
CCCCCCC(C)(C)S,outcome,[1],inactive
same,outcome,[3],inactive
same,outcome,[6],inactive
same,outcome,[7],inactive
same,outcome,[8],inactive
CCN(CCC#N)c1ccc(N=Nc2ccc([N+](=O)[O-])cc2)cc1,outcome,[9],inactive
same,outcome,[10],inactive
C=C(C)[C@H]1CC=C(C)C(=O)C1,outcome,[11],inactive
ClC(c1ccccc1)(c1ccccc1)c1ccccc1,outcome,[9],inactive
same,outcome,[12],inactive
COc1ccc(CCN2CCC(Nc3nc4ccccc4n3Cc3ccc(F)cc3)CC2)cc1,AC50,[13],1.24 µM (active)
same,AC50,[9],4.41 µM (active)
same,AC50,[12],3.89 µM (active)
same,AC50,[14],2.26 µM (active)
same,AC50,[10],2.52 µM (active)
CCCC(=O)OC(C)(C)Cc1ccccc1,AC50,[1],13.4 µM (active)
same,outcome,[3],inactive
same,outcome,[8],inactive
CN(c1nccc(=O)[nH]1)C1CCN(c2nc3ccccc3n2Cc2ccc(F)cc2)CC1,AC50,[13],0.976 µM (active)
same,AC50,[9],1.76 µM (active)
same,AC50,[12],11.5 µM (active)
same,outcome,[10],inactive
CC(C)CCCCCCCCCCCCCCC(=O)O,outcome,[1],inactive
same,outcome,[3],inactive
same,outcome,[8],inactive
CCCCCCCC(=O)OCC(O)CO (stereo not drawn),outcome,[15],inactive
same,outcome,[3],inactive
same,outcome,[6],inactive
same,outcome,[8],inactive
CCOC(=O)C1OC1c1ccccc1 (stereo not drawn),outcome,[15],inactive
same,outcome,[6],inactive
same,outcome,[8],inactive
CN(C)C(=S)SC(=S)N(C)C,AC50,[9],6.19 µM (active)
CCc1cc(Cc2cc(CC)cc(C(C)(C)C)c2O)c(O)c(C(C)(C)C)c1,outcome,[1],inactive
same,outcome,[16],inactive
same,outcome,[3],inactive
same,outcome,[8],inactive
CC(C)(C)CC(C)(C)c1ccc(OCCOCC[N+](C)(C)Cc2ccccc2)cc1,AC50,[9],1.75 µM (active)
O=C1OC[C@H](Cc2cccc(O)c2)[C@H]1Cc1cccc(O)c1,AC50,[9],0.771 µM (active)
same,AC50,[12],0.0517 µM (active)
same,outcome,[6],inactive
same,outcome,[8],inactive
C[C@H]1O[C@@H](O[C@H]2[C@@H](O)C[C@H](O[C@H]3[C@@H](O)C[C@H](O[C@H]4CC[C@@]5(C)[C@H](CC[C@@H]6[C@@H]5C[C@@H](O)[C@]5(C)[C@@H](C7=CC(=O)OC7)CC[C@]65O)C4)O[C@@H]3C)O[C@@H]2C)C[C@H](O)[C@@H]1O,outcome,[1],inactive
same,outcome,[16],inactive
same,outcome,[3],inactive
same,outcome,[8],inactive
C=CC(C)(O)CCC=C(C)C (stereo not drawn),outcome,[1],inactive
same,outcome,[3],inactive
same,outcome,[17],inactive
same,outcome,[18],inactive
same,outcome,[6],inactive
same,outcome,[8],inactive
C=C(C)C(=O)OCCOC1CC2CC1C1C=CCC21 (stereo not drawn),outcome,[3],inactive
same,AC50,[17],72.3 µM (active)
same,outcome,[18],inactive
same,outcome,[6],inactive
same,outcome,[8],inactive
Cc1cc(=O)oc2cc(N(C)C)ccc12,outcome,[3],inactive
same,AC50,[17],50 µM (active)
same,AC50,[18],50 µM (active)
same,outcome,[6],inactive
same,outcome,[7],inactive
same,outcome,[8],inactive
COc1cccc(OC)c1O,outcome,[10],inactive
NC(=S)NNC(N)=S,outcome,[10],inactive
CCCCCC(C=O)=Cc1ccccc1,outcome,[3],inactive
same,outcome,[17],inactive
same,outcome,[18],inactive
same,outcome,[6],inactive
same,outcome,[8],inactive
